High-throughput results: PubChem BioAssay, Broad Institute
Only some compounds are listed: those with a hit (about 1.8% of all), similar ones and a draw of the others.
RAD54 branch – inhibitors of human RAD54 branch migration, primary screen, biochemical, fluorescence, single point | DNA repair and recombination protein RAD54-like (Homo sapiens), Q92698 | RAD54 Holliday junction branch migration, FAM/BHQ fluorescence | inhibition, % at 10.4 µM | hit rate 0.14% among 360,000;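 active means mean normalized replicate activity at least 40 and at least half of replicates scoring 40 or more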;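 further: inhibitors cause a drop in the FAM fluorescence signal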
Target sequence (Q92698 whole entry, looked up): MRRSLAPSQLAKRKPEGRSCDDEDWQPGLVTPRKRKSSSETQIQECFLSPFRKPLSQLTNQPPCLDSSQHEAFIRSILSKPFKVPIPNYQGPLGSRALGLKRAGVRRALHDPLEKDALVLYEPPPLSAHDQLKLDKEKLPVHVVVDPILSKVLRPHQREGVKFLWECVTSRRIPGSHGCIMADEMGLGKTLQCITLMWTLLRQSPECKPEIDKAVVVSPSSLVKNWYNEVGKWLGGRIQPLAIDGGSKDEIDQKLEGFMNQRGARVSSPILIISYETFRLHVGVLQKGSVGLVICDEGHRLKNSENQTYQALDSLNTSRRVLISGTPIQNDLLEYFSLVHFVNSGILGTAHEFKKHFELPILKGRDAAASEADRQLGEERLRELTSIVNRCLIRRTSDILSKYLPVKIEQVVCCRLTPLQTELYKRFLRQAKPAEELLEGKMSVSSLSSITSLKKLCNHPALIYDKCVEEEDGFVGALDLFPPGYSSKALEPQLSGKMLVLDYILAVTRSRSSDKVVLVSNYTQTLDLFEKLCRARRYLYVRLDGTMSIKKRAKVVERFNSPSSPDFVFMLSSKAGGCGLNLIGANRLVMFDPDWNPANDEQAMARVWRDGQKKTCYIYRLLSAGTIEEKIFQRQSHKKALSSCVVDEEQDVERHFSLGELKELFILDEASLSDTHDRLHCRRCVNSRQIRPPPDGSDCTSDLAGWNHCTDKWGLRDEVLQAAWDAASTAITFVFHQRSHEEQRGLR
EWS-Fli block – EWS/Fli-driven NR0B1 reporter inhibitors, primary screen, A673 cells, NR0B1 luciferase, luminescence, MLPCN library. viability-normalised. inhibition, % at 12.6 µM. hit rate 0.67% among 350,000. AID 651661, 2012;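 active means mean inhibition of at least 50% after viability correction, with every replicate also passing that limit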;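 further: firefly luciferase signal divided by Alamar Blue viability fluorescence both relative to DMSO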
F508del corr – F508del CFTR correction, initial screen, CFBE line, single point; CFBE cells, YFP halide quenching; stimulated with forskolin plus potentiator P3; % fluorescence drop versus neutral controls; activity (quench increase), % at 7.58 µM; hit rate 0.36% among 350,000;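 active means mean added fluorescence quench of at least 8% versus neutral control, with both replicates also reaching 8%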;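 further: cells transiently co-express mutant CFTR-F508del with the halide-sensitive YFP; corrector assay measuring rescue of mutant channel to the surface after 24 h compound exposure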
RAD52 anneal inh – RAD52 DNA annealing inhibitors, primary screen, biochemical, FRET, single point, set 2; hit rate 0.46% among 360,000; recombinant RAD52 DNA annealing, FRET fluorescence; DNA repair protein RAD52 homolog (Homo sapiens), P43351; inhibition, % at 18.7 µM;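 active means every replicate showing at least 50% inhibition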
INS-1E GSIS act – GLuc luminescence reporter in INS-1E cells, primary screen for activators of glucose-dependent secretion of insulin. activation, % at 16.6 µM. INS-1E GLuc reporter insulin secretion, 2-3 h. hit rate 0.61% among 370,000. AID 743287, 2014;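 active means lowest replicate activation of at least 40%, so every replicate reaches that level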
LGR2 inh – inhibitors of bursicon-induced LGR2 CRE-luciferase signal, primary screen, cell-based, HEK293, CRE-luciferase reporter, bursicon stimulation. inhibition, % at 9.99 µM. AID 720647, 2013. bursicon-stimulated, 4 h. hit rate 0.35% among 380,000;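 active means drop in luminescence signal, shown as inhibition above about 50% in the replicate tests, limit read from the data, passing the limit was not always enough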;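 further: agonist challenge used bursicon conditioned medium at about half maximal strength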
Hits are given with their value; i = inactive; nt = no result given; ! = a repeat was not active.

SMILES	RAD54 branch	EWS-Fli block	F508del corr	RAD52 anneal inh	INS-1E GSIS act	LGR2 inh
COc1ccc(/C=C/C(=O)c2ccc([N+](=O)[O-])o2)cc1OC	nt	62.2	i	i	i	98.7
C[C@@H]1CN([C@H](C)CO)C(=O)c2cc(NC(=O)Nc3cccc4ccccc34)ccc2O[C@@H](C)CCCCO[C@H]1CN(C)Cc1ccccc1	i	74.1	i	i	i	i
CC(CC(=O)Nc1ccc2c(c1)c(=O)n(C)n2-c1ccccc1)c1ccccc1 (centres undefined)	i	56.4	i	i	i	i
C[C@@H]1CCCCO[C@@H](CN(C)Cc2ccccc2)[C@@H](C)CN([C@@H](C)CO)C(=O)c2cc(NS(=O)(=O)c3ccc(Cl)cc3)ccc2O1	i	i	i	57.8	i	i
COc1ccc(C=NNC(=O)CCCC(=O)NN=Cc2ccc(OC)c(OC)c2)cc1OC	nt	i	i	i	i	i
COC(=O)C1=CN(Cc2ccccc2)C=C(C(=O)OC)C1c1ccc(OC)c(OC)c1	i	i	i	i	i	i
O=S(=O)(c1ccccc1)N1C[C@@H]2N[C@H](C1)C2c1ccc(/C=C/c2ccccc2)cc1 (some centres undefined)	nt	i	i	87!	i	i
COc1ccc(CNC(=O)CCC(=O)Nc2cccnc2)cc1	i	i	i	i	i	i
Fc1cccc(-c2nnn3c2nc(Cl)c2ccccc23)c1	i	i	i	i	45	i
C[C@H]1CN([C@@H](C)CO)C(=O)c2cc(NC(=O)Nc3cccc4ccccc34)ccc2O[C@@H]1CN(C)Cc1ccncc1	i	nt	i	i	i	i
CCCN(C)C[C@@H]1Oc2ncc(C#Cc3cccc(OC)c3)cc2C(=O)N([C@H](C)CO)C[C@@H]1C	nt	i	i	53	i	i
N#C/C(=C/c1ccc(N2CCCCC2)o1)C(=O)Nc1ccc2ccccc2c1	nt	i	9.6	i	i	i
CC1=C(C(=O)N2CCOCC2)CC(CC(=O)NCCCN(C)C)C(=O)N1CCCN1CCCC1=O (centres undefined)	nt	i	i	i	41	i
Cc1cccc(C)c1OCC(=O)Nc1cccc(NC(=O)c2ccco2)c1	i	nt	nt	nt	nt	nt
O=C(NCC[C@@H]1CC[C@H](NS(=O)(=O)c2ccccc2)[C@H](CO)O1)c1cc(Cl)cc(Cl)c1	i	i	i	i	i	i
C[C@H]1CCCCO[C@H](CN(C)C(=O)Nc2ccc3c(c2)OCO3)[C@@H](C)CN([C@@H](C)CO)C(=O)c2cc(NC(=O)c3ccccc3)ccc2O1	i	i	i	i	i	i
CCN1/C(=C/c2ccc3cc(C)ccc3[n+]2C)Sc2ccc3sccc3c21	i	53.3	i	i	i	i
COc1cc(CNc2ccc3[nH]c(=O)[nH]c3c2)ccc1OCc1c(F)cccc1Cl	i	i	i	i	i	i
CNC(=O)c1nnsc1S(=O)c1ccc(Cl)cc1 (centres undefined)	nt	i	nt	i	i	102.4
O=C(CCN1C(=O)c2ccccc2S1(=O)=O)Nc1cc(Cl)ccc1Cl	i	i	i	i	i	i
Clc1ccc(-n2ncc3c(N4CCCCCC4)ncnc32)cc1	i	80	i	i	i	96
O=C(NCC[C@H]1CC[C@@H](NS(=O)(=O)c2cccc(F)c2)[C@H](CO)O1)C1CCOCC1	i	i	i	i	i	i
Cc1cccc(OCC(=O)NNC(=O)Cn2c(=O)cnc3ccccc32)c1	i	i	i	i	i	i
COc1ccc(/C=N/NC(=O)C(C)n2nnc3ccccc32)cc1OC (centres undefined)	i	nt	nt	nt	nt	nt
COc1cccc(C(=O)Nc2ccc(NC(=O)c3cc4ccccc4o3)c(OC)c2)c1	i	i	i	i	i	i
SMILES	RAD54 branch	EWS-Fli block	F508del corr	RAD52 anneal inh	INS-1E GSIS act	LGR2 inh
O=C(O)c1ccccc1NCCO	nt	i	i	i	i	i
CCC[C@@H](CN1CCC[C@H]1CN1C(N)=NC[C@@H]1Cc1ccccc1)N1C[C@@H]([C@H](C)CC)N(CCc2ccc(Cl)c(Cl)c2)C1=N	i	nt	nt	nt	nt	nt
Cc1cc(NS(=O)(=O)c2cccs2)no1	i	nt	nt	nt	nt	nt
O=C(COC(=O)C1CCC(=O)N1)Nc1ccc(Cl)cc1Cl (centres undefined)	nt	nt	nt	nt	i	i
COc1ccc(CCC(=O)NC2CCC(C)CC2)cc1 (centres undefined)	i	i	i	i	77	i
COc1ccccc1C(=O)NC(=S)/C=C1/N(C)c2ccccc2C1(C)C	nt	i	10.0	i	i	i
COC(=O)c1sccc1-n1cccc1C(=O)C(=O)Nc1ccc(F)cc1	i	i	i	i	i	nt
COc1ccccc1NC(=O)COC(=O)c1c(NC(C)=O)sc(C)c1C	i	i	i	i	i	i
